# Assay outcomes: PubChem, National Center for Advancing Translational Sciences (NCATS)
# Many of the other results were omitted from the sample, so hits are more common in it than they were.
# Pf Dd2 inh: inhibitors of Plasmodium falciparum Dd2 growth; 4.3% of 120,000 active; P. falciparum Dd2 growth, SYBR Green, 72 h; AID 1347417; Potency, µM (series often up to 28.9 µM), without a hit: at the top dose activity, negative = inhibition, actives largely listed as inhibitors; active means well fitted inhibition curve with a large enough effect;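 further: plate controls were DMSO vehicle for no effect and reference drug for full effect; nearly all actives have a fitted effect of over 65% in size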
#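 Infected erythrocytes (Dd2, 0.3% parasitemia, 2.5% hematocrit final) are added to compound in RPMI-1640/Albumax II medium, grown 72 h at 37C in low oxygen, then lysed with saponin/Triton-X containing SYBR Green and read by fluorescence.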
# * marks the source's active call; other numbers are inactive results; i = inactive; [ ] = dose if it differs, or a comment. Potency means the concentration at half of the fitted maximal effect.
SMILES,Pf Dd2 inh
Cc1ccc(-c2n[nH]c3c2C(c2cccs2)N(c2ccc(Cl)cc2)C3=O)cc1 (stereo unspecified),11µM*
CCCc1noc(-c2cccn3c(CNC(=O)c4ccc(F)cc4Cl)nnc23)n1,i
Cc1cccc(C)c1-n1ncc(C(=O)Nc2ccc3c(c2)OCO3)c1C1CCN(C(=O)OC(C)(C)C)CC1,i
CC(C)(C)C1CCc2nc(NC(=O)COc3ccccc3[N+](=O)[O-])sc2C1 (stereo unspecified),i
CC1(C)NC(=O)N(CCC(=O)N2CCc3c(nc4cc(-c5ccccc5)[nH]n4c3=O)C2)C1=O,22%[5.79 µM]
CCCCN(CCCC)CCCNC(=O)Cn1cc2c(n1)-c1c(oc(C(=O)N3CCCC3)c1C)CC2,11µM*
Cc1ccc(NC(=O)Cn2cc(C(=O)C3CC3)c3ccccc32)cc1C,314%[5.79 µM]
COc1ccc(N2CCN(C(=O)CSCc3ccc(C)cc3)CC2)cc1,-15%
O=C(Nc1ccccc1)N1CCn2c(nnc2C2CCCN2)C1 (stereo unspecified),14%
CCN1CCN(C(=O)CCn2ccc(=O)[nH]c2=O)C(C)C1=O (stereo unspecified),0%
CCc1nc(-c2c3n(c(=O)n(CC(=O)NCc4ccccc4Cl)c2=O)CCCC3)no1,i
CC(C)C(=O)N1Cc2ccccc2CC2(CCN(CC3CCNCC3)C2)C1 (stereo unspecified),2%
Cc1cccc(NC(=O)N2CCCCC2c2noc(COCC3CC3)n2)c1 (stereo unspecified),0%
CCn1nccc1C(=O)N1CCCCCCN(C)C(=O)[C@@H]2CCC[C@@H]21,-9%
COC1CCCN(c2ccc(C(=O)N3CCC(N4CCOCC4)CC3)cn2)C1 (stereo unspecified),2%
Cc1c(F)cccc1NC(=O)Nc1cccc(-c2nnc3n2CCCC3)c1,i
CCOC(=O)C1CCN(C(=O)c2cn3ccnc(-c4ccc(C)cc4)c3n2)CC1,-8%
Cc1noc2c(N3CCN(Cc4ccccc4)CC3)cc(-c3ccsc3)nc12,i
O=C1c2cnc(-c3ccccc3)nc2OCCN1Cc1ccccc1,i
Cc1cn2nc(C(=O)N3CCCC3)cc2c(N2CCSCC2)n1,i
Cc1cc(F)ccc1OC1CN(Cc2ccc(C#N)cc2)C1,i
CNC(=O)CN(C)Cc1cc(Cl)ccc1OCC(O)CN1CCCCCC1 (stereo unspecified),2.8µM*
CN1C[C@@H](NC(=O)C2CCCCC2)C[C@H]1c1nc(-c2ccc(Cl)cc2)no1,i
CCOc1ccc(NC(=O)C2(CC)CCCCC(=O)N2)cc1 (stereo unspecified),11%
O=C(C1CCCC1)N1CC2(CCCN2Cc2cccnc2)Cc2ccccc21 (stereo unspecified),11µM*
SMILES,Pf Dd2 inh
Cc1ccsc1CN(Cc1ccco1)C(=O)c1ccc(Cl)cc1,13%
CCCn1c(C)cnc1CC1CCN(S(=O)(=O)c2cnn(CC)c2)CC1,-16%
CCC(C)NC(=O)C(NC(=O)c1ccc(F)cc1)C1CCN(C(=O)c2cccc(F)c2)CC1 (stereo unspecified),i
COc1ccc(Cl)cc1NC(=O)c1cnc(SC)nc1-c1ccccc1,8%
Cc1ccc(C(=O)N[C@@H]2C=C(C(=O)N[C@H](CC(C)C)C(N)=O)C[C@@H](O)[C@@H]2O)cc1,3%[44.1 µM]
C[C@@]1(O)CCN(C(=O)c2cccc(-c3cccc(F)c3)c2)C[C@@H]1O,-3%
CC1=C[C@@H](CNC2CCOCC2)[C@H](C(C)C)C[C@H]1Cc1nc2ccccc2[nH]1,-13%[44.1 µM]
COCCNC(=O)N1CCc2nn(CC3CC3)c(=O)n2CC1,25%
Cc1c2cnn(-c3ccccc3)c(=O)c2c(C)n1CC(=O)N1CCN(c2cccc(Cl)c2)CC1,25%
CCN(CC)C(=O)N1CC(Oc2cccc(-c3nc(C)no3)c2)C1,58%[5.79 µM]
COCCN(CCNC(=O)C1Cn2cccc2C(=O)N1C)Cc1ccco1 (stereo unspecified),3%
CC1CCCCN1Cc1c(O)ccc2c(=O)c(-c3ccccc3Cl)c(C(F)(F)F)oc12 (stereo unspecified),8.9µM*
Cc1cc(/C=C(\C#N)C(=O)Nc2ccccc2)c(C)n1-c1ccc(F)cc1,-15%
NC1CCC(n2cc(C(=O)N3CCC(Nc4ccccn4)CC3)nn2)CC1 (stereo unspecified),-8%
O=S(=O)(c1ccccc1)N1CCCC(Cc2noc(-c3cnccn3)n2)C1 (stereo unspecified),i
CC(=O)Nc1ccc(S(=O)(=O)N[C@H]2CO[C@H]3[C@@H]2OC[C@H]3OC(=O)Nc2ccc(Oc3ccccc3)cc2)cc1,6.3µM*
O=C(Cc1ccsc1)N1CCC(n2cc(-c3nc(-c4ccccc4)no3)nn2)C1 (stereo unspecified),-1%
COc1cc(NC(=O)N2CCCC2c2nncn2C2CCCC2)cc(OC)c1 (stereo unspecified),-7%
c1ccc2c(c1)COC1(CCNC1)CN2CC1CCCCC1 (stereo unspecified),13µM*
Cc1cc(C)nc(-n2nc(C)c3c2N(Cc2ccccc2C)C(=O)CC3c2ccc(Cl)cc2)n1 (stereo unspecified),8.9µM*
O=C1CC(c2ccccc2)N(C(=O)CNC(=O)c2n[nH]c3ccccc23)CCCCCCN1 (stereo unspecified),10µM*
Cc1ccccc1NC(=O)CC[C@H]1NC(=O)c2ccccc2NC1=O,-4%
CN(Cc1ccc(-c2ccccc2)cc1)Cc1cccc(OC(F)(F)F)c1,10%
CN(CC1CCOC1)S(=O)(=O)c1cc(F)ccc1F (stereo unspecified),14%[5.79 µM]
CC(=O)N1CC2(CCN(Cc3nnc(C)n3C)CC2)CC1C(=O)O (stereo unspecified),-6%
SMILES,Pf Dd2 inh
Cc1cccc(C)c1NC(=O)C1CCCN1S(=O)(=O)c1cccc2nsnc12 (stereo unspecified),i
COCCN1CCC(N2CCN(S(=O)(=O)c3ccccc3C)CC2)C1=O (stereo unspecified),-10%
CN1C(=O)C(c2ccccc2)CC12CCN(C(=O)C1CCCC1)CC2 (stereo unspecified),-2%
CCCNC(=O)N1CCCC2(CCC(=O)N(CCc3ccccc3)C2)C1 (stereo unspecified),-1%
CCOc1ccccc1C(=O)NCc1nnc2c(-c3nc(C4CC4)no3)cccn12,3.2µM*
CC[C@H]1CN(C(=O)c2ccc(F)cc2)CC[C@H]1CC(=O)NC(C)C,-11%[44.1 µM]
CN(Cc1ccc(-c2ccccc2)cc1)Cc1cccc(C(F)(F)F)c1,-6%
O=C(C1CCCC1)N1CC2(CCN(C3COC3)C2)OCc2ccccc21 (stereo unspecified),-28%
CCN1CCN(CCNC(=O)C2N(C(C)C)C(=O)C23CCCCC3)CC1 (stereo unspecified),12%
Cc1cc2nc(CO[C@H]3CN(Cc4ccc(C(=O)O)cc4)C[C@H]3F)[nH]c2cc1C,i
O=C(COc1ccccc1)NCC(c1ccc(Cl)cc1)N1CCOCC1 (stereo unspecified),-4%
